# Results from the supplement of paper PMC8728848.
# This is one part of a sample in which the strongest signals are shown more often than they occur.
# B1: LBL-152 (Laetiporus bicolor), B0D650 (protein)
# chain: MSNEYNPPLGIAFRLCGLASDRVLFSRVSPSPEVFHHPKSEVYPDQWFVAIPGSGQNAGCYAIKSKNTGKVLFSRMSPDPRVGHIDGDGKYPDNWFKFEAGSGKYAGYFRLRAVASDTVLVSRTSTGTDTQVINYPATSAKYDDQYFTILFDHHHHHH
# Columns and labels:
# Test in all cases: glycan array binding signal (z-score within array); higher = stronger binding
# Conditions in all cases: glycan notation: IUPAC condensed, linker removed
# [1] = target: Gal(b1-4)GlcNAc(b1-3)Gal(b1-4)GlcNAc(b1-3)Gal(b1-4)GlcNAc(b1-3)Gal(b1-4)GlcNAc(b1-2)Man(a1-3)[Gal(b1-4)GlcNAc(b1-3)Gal(b1-4)GlcNAc(b1-3)Gal(b1-4)GlcNAc(b1-3)Gal(b1-4)GlcNAc(b1-2)Man(a1-6)]Man(b1-4)GlcNAc(b1-4)GlcNAc
# Outline: (§1)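 From the Consortium for Functional Glycomics database, 3228 arrays were curated, keeping only those whose protein sequence was available. Binding is given as a within-array Z-score averaged across arrays sharing a protein sequence and across linkers. Negative Z-scores can be read as non-binding.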
# [2] = target: Gal(b1-4)GlcNAc(b1-3)Gal(b1-4)GlcNAc(b1-3)Gal(b1-4)GlcNAc(b1-3)Gal(b1-4)GlcNAc(b1-2)Man(a1-3)[Gal(b1-4)GlcNAc(b1-3)Gal(b1-4)GlcNAc(b1-3)Gal(b1-4)GlcNAc(b1-3)Gal(b1-4)GlcNAc(b1-2)Man(a1-6)]Man(b1-4)GlcNAc(b1-4)[Fuc(a1-6)]GlcNAc
# Outline: as §1
# [3] = target: Gal(b1-4)GlcNAc(b1-3)Gal(b1-4)GlcNAc(b1-3)Gal(b1-4)GlcNAc(b1-3)Gal(b1-4)GlcNAc(b1-2)[Gal(b1-4)GlcNAc(b1-3)Gal(b1-4)GlcNAc(b1-3)Gal(b1-4)GlcNAc(b1-3)Gal(b1-4)GlcNAc(b1-6)]Man(a1-6)[Gal(b1-4)GlcNAc(b1-3)Gal(b1-4)GlcNAc(b1-3)Gal(b1-4)GlcNAc(b1-3)Gal(b1-4)GlcNAc(b1-2)Man(a1-3)]Man(b1-4)GlcNAc(b1-4)[Fuc(a1-6)]GlcNAc
# Outline: as §1
# [4] = target: Gal(b1-4)GlcNAc(b1-3)Gal(b1-4)GlcNAc(b1-3)Gal(b1-4)GlcNAc(b1-3)Gal(b1-4)GlcNAc(b1-3)Gal(b1-4)GlcNAc(b1-2)Man(a1-3)[Gal(b1-4)GlcNAc(b1-3)Gal(b1-4)GlcNAc(b1-3)Gal(b1-4)GlcNAc(b1-3)Gal(b1-4)GlcNAc(b1-3)Gal(b1-4)GlcNAc(b1-2)Man(a1-6)]Man(b1-4)GlcNAc(b1-4)GlcNAc
# Outline: as §1
# [5] = target: Gal(b1-4)GlcNAc(b1-3)Gal(b1-4)GlcNAc(b1-3)Gal(b1-4)GlcNAc(b1-3)Gal(b1-4)GlcNAc(b1-3)Gal(b1-4)GlcNAc(b1-2)Man(a1-3)[Gal(b1-4)GlcNAc(b1-3)Gal(b1-4)GlcNAc(b1-3)Gal(b1-4)GlcNAc(b1-3)Gal(b1-4)GlcNAc(b1-3)Gal(b1-4)GlcNAc(b1-2)Man(a1-6)]Man(b1-4)GlcNAc(b1-4)[Fuc(a1-6)]GlcNAc
# Outline: as §1
# [6] = target: Gal(b1-4)GlcNAc(b1-3)Gal(b1-4)GlcNAc(b1-3)Gal(b1-4)GlcNAc(b1-3)Gal(b1-4)GlcNAc(b1-3)Gal(b1-4)GlcNAc(b1-2)[Gal(b1-4)GlcNAc(b1-3)Gal(b1-4)GlcNAc(b1-3)Gal(b1-4)GlcNAc(b1-3)Gal(b1-4)GlcNAc(b1-3)Gal(b1-4)GlcNAc(b1-6)]Man(a1-6)[Gal(b1-4)GlcNAc(b1-3)Gal(b1-4)GlcNAc(b1-3)Gal(b1-4)GlcNAc(b1-3)Gal(b1-4)GlcNAc(b1-3)Gal(b1-4)GlcNAc(b1-2)Man(a1-3)]Man(b1-4)GlcNAc(b1-4)[Fuc(a1-6)]GlcNAc
# Outline: as §1
# [7] = target: Gal(b1-4)GlcNAc(b1-3)Gal(b1-4)GlcNAc(b1-3)Gal(b1-4)GlcNAc(b1-3)Gal(b1-4)GlcNAc(b1-3)Gal(b1-4)GlcNAc(b1-3)Gal(b1-4)GlcNAc(b1-2)Man(a1-3)[Gal(b1-4)GlcNAc(b1-3)Gal(b1-4)GlcNAc(b1-3)Gal(b1-4)GlcNAc(b1-3)Gal(b1-4)GlcNAc(b1-3)Gal(b1-4)GlcNAc(b1-3)Gal(b1-4)GlcNAc(b1-2)Man(a1-6)]Man(b1-4)GlcNAc(b1-4)GlcNAc
# Outline: as §1
# [8] = target: Gal6S(b1-4)GlcNAc
# Outline: as §1
# [9] = target: GalNAc(b1-3)Gal(a1-6)Gal(b1-4)Glc
# Outline: as §1
# [10] = target: GalNAc3S(b1-4)GlcNAc3S
# Outline: as §1
# [11] = target: GalNAc4S6S(b1-4)GlcNAc
# Outline: as §1
# [12] = target: GlcNAc(a1-4)Gal(b1-4)GlcNAc(b1-3)Gal(b1-4)[Fuc(a1-3)]GlcNAc(b1-3)Gal(b1-4)[Fuc(a1-3)]GlcNAc
# Outline: as §1
# [13] = target: GlcNAc(b1-2)Man(a1-3)[GlcNAc(b1-4)][GlcNAc(b1-2)Man(a1-6)]Man(b1-4)GlcNAc(b1-4)GlcNAc
# Outline: as §1
# [14] = target: GlcNAc(b1-3)Gal(b1-4)GlcNAc(b1-3)Gal(b1-4)GlcNAc(b1-3)Gal(b1-4)GlcNAc(b1-3)Gal(b1-4)GlcNAc(b1-2)Man(a1-3)[GlcNAc(b1-3)Gal(b1-4)GlcNAc(b1-3)Gal(b1-4)GlcNAc(b1-3)Gal(b1-4)GlcNAc(b1-3)Gal(b1-4)GlcNAc(b1-2)Man(a1-6)]Man(b1-4)GlcNAc(b1-4)GlcNAc
# Outline: as §1
# [15] = target: GlcNAc(b1-3)Gal(b1-4)GlcNAc(b1-3)Gal(b1-4)GlcNAc(b1-3)Gal(b1-4)GlcNAc(b1-3)Gal(b1-4)GlcNAc(b1-2)Man(a1-3)[GlcNAc(b1-3)Gal(b1-4)GlcNAc(b1-3)Gal(b1-4)GlcNAc(b1-3)Gal(b1-4)GlcNAc(b1-3)Gal(b1-4)GlcNAc(b1-2)Man(a1-6)]Man(b1-4)GlcNAc(b1-4)[Fuc(a1-6)]GlcNAc
# Outline: as §1
# [16] = target: GlcNAc(b1-3)Man
# Outline: as §1
# [17] = target: GlcNAc6S(b1-3)Gal(b1-4)GlcNAc
# Outline: as §1
# [18] = target: Neu5Ac(a2-3)Gal(b1-3)GalNAc(b1-3)Gal(a1-4)Gal(b1-4)Glc
# Outline: as §1
# [19] = target: Neu5Ac(a2-3)Gal(b1-3)GalNAc(b1-4)[Neu5Ac(a2-8)Neu5Ac(a2-3)]Gal(b1-4)Glc
# Outline: as §1
# [20] = target: Neu5Ac(a2-3)Gal(b1-3)[Fuc(a1-4)]GlcNAc(b1-3)Gal(b1-3)[Fuc(a1-4)]GlcNAc
# Outline: as §1
# [21] = target: Neu5Ac(a2-3)Gal(b1-4)GlcNAc(b1-2)Man
# Outline: as §1
# [22] = target: Neu5Ac(a2-3)Gal(b1-4)GlcNAc(b1-2)[Neu5Ac(a2-3)Gal(b1-4)GlcNAc(b1-4)]Man(a1-3)[GlcNAc(b1-4)][Neu5Ac(a2-3)Gal(b1-4)GlcNAc(b1-4)Man(a1-6)]Man(b1-4)GlcNAc(b1-4)GlcNAc
# Outline: as §1
# [23] = target: Neu5Ac(a2-3)Gal(b1-4)GlcNAc(b1-3)Gal(b1-4)GlcNAc(b1-6)[Gal(b1-3)]GalNAc
# Outline: as §1
# [24] = target: Neu5Ac(a2-3)Gal(b1-4)GlcNAc(b1-6)GalNAc
# Outline: as §1
# [25] = target: Neu5Ac(a2-3)GalNAc(b1-4)GlcNAc
# Outline: as §1
# [26] = target: Neu5Ac(a2-3)[GalNAc(b1-4)]Gal(b1-4)GlcNAc(b1-3)GalNAc
# Outline: as §1
# [27] = target: Neu5Ac(a2-6)Gal(b1-4)GlcNAc(b1-3)Gal(b1-4)GlcNAc(b1-3)Gal(b1-4)GlcNAc(b1-2)Man(a1-3)[Neu5Ac(a2-6)Gal(b1-4)GlcNAc(b1-3)Gal(b1-4)GlcNAc(b1-3)Gal(b1-4)GlcNAc(b1-2)Man(a1-6)]GalNAc
# Outline: as §1
# [28] = target: Neu5Ac(a2-6)Gal(b1-4)GlcNAc(b1-3)Gal(b1-4)GlcNAc(b1-6)[Gal(b1-3)]GalNAc
# Outline: as §1
# [29] = target: Neu5Ac(a2-8)Neu5Ac(a2-3)Gal(b1-4)Glc
# Outline: as §1
binder,measurement,setting,value
B1,glycan array binding signal (z-score),[1],5.39
same,glycan array binding signal (z-score),[2],8.72
same,glycan array binding signal (z-score),[3],6.24
same,glycan array binding signal (z-score),[4],10.6
same,glycan array binding signal (z-score),[5],9.73
same,glycan array binding signal (z-score),[6],7.26
same,glycan array binding signal (z-score),[7],5.94
same,glycan array binding signal (z-score),[8],-0.151
same,glycan array binding signal (z-score),[9],-0.159
same,glycan array binding signal (z-score),[10],-0.163
same,glycan array binding signal (z-score),[11],-0.15
same,glycan array binding signal (z-score),[12],-0.147
same,glycan array binding signal (z-score),[13],-0.153
same,glycan array binding signal (z-score),[14],3.47
same,glycan array binding signal (z-score),[15],4.51
same,glycan array binding signal (z-score),[16],-0.156
same,glycan array binding signal (z-score),[17],-0.157
same,glycan array binding signal (z-score),[18],-0.15
same,glycan array binding signal (z-score),[19],-0.145
same,glycan array binding signal (z-score),[20],-0.147
same,glycan array binding signal (z-score),[21],-0.149
same,glycan array binding signal (z-score),[22],-0.16
same,glycan array binding signal (z-score),[23],-0.162
same,glycan array binding signal (z-score),[24],-0.16
same,glycan array binding signal (z-score),[25],-0.153
same,glycan array binding signal (z-score),[26],-0.151
same,glycan array binding signal (z-score),[27],-0.134
same,glycan array binding signal (z-score),[28],-0.154
same,glycan array binding signal (z-score),[29],-0.157
